# Results filed as inconclusive are left out. Entries that show only a call come without a potency. Calls of active or inactive are those of the source. The call rests on the fitted dose curve; in most records, active means well fitted cell-killing curve with a large enough effect; inconclusive means small, poorly fitted or top-dose-only effect; inactive means flat fitted curve, though single readings scatter.
# Experiment: qHTS assay to identify small molecule inhibitors of chordoma cells - UCH-2 (AID 1259356)
# Details: UCH-2 chordoma viability, CellTiter-Glo ATP luminescence, 48 h; series mostly up to 46.1 µM
# Source text: NIH Chemical Genomics Center [NCGC]
# Chordoma is a rare and slow growing tumor that can occur anywhere along the spine, from the base of the skull to the tailbone. Current treatment options for chordoma is surgery and radiation therapy for those who are not candidates for surgery. But chordomas tend to return in the same location or surrounding areas of the original tumor after surgery and/or radiation. Chemotherapy can slow down the progression of the tumor. As chordoma is slow growing, the general cytotoxic agents that kill fast growing cells are ineffective, and some patients have been reported to respond to molecularly targeted drugs.
# NCATS Pharmaceutical Collection (NPC) containing approximately 3000 clinically approved and investigational drugs were used to screen at 15 concentrations in a chordoma cell lines, UCH-2, to identify small molecule compounds that can inhibit chordoma cell growth.
# NCGC Assay Protocol Summary:
# Human chordoma cell line UCH-2 was dispensed at 800 per well in 4uL of culture medium into white solid bottom 1536-well plates (Corning Life Sciences, Corning, NY) using a Multidrop Combi (Thermo Scientific, Waltham, MA) dispenser. The assay plates were incubated at 37 C and 5% CO2 for an overnight, and then 23nL of compounds dissolved in DMSO and positive control were transferred using a Pintool station (Wako, San Diego, CA). Compound treatment was followed by the addition of 1uL of the combination compounds (1uM Auranofin, 500nM each of Camptothecin, Doxorubicin, Rubitecan, and Topotecan) and assay medium to each well of the assay plates using Flying Reagent Dispenser (FRD, Aurora Discovery, San Diego, CA). The assay plates were incubated at 37 C and 5% CO2 for 48hr. Then 5uL of CellTiter-Glo reagent (Promega Corporation, Madison, WI) was added to each well of the assay plates using FRD. After 30min incubation at room temperature, the luminescence signal was quantified using a ViewLux plate reader (PerkinElmer, Shelton, CT).
row,Compound,Potency
1,C[C@]12C=CC(=O)C=C1CC[C@H]1[C@@H]3C[C@@H](O)[C@](O)(C(=O)CO)[C@@]3(C)C[C@H](O)[C@@]12F,inactive
2,CN1C[C@H](C(=O)N[C@]2(C)O[C@@]3(O)[C@@H]4CCCN4C(=O)[C@H](Cc4ccccc4)N3C2=O)C[C@@H]2c3cccc4[nH]cc(c34)C[C@H]21,inactive
3,COC(=O)[C@H]1[C@H]2C[C@@H]3c4[nH]c5cc(OC)ccc5c4CCN3C[C@H]2C[C@@H](OC(=O)c2cc(OC)c(OC)c(OC)c2)[C@@H]1OC,inactive
4,CC(C)COCC(CN(Cc1ccccc1)c1ccccc1)N1CCCC1 (stereo not given),inactive
5,C[N+](C)(C)CCOC(=O)CCC(=O)OCC[N+](C)(C)C,inactive
6,CN/C(=C\[N+](=O)[O-])NCCSCc1ccc(CN(C)C)o1,inactive
7,COc1ccc(CCN(C)CCCC(C#N)(c2cc(OC)c(OC)c(OC)c2)C(C)C)cc1OC (stereo not given),inactive
8,COc1ccc(CN(CCN(C)C)c2ccccn2)cc1,inactive
9,Cc1nc2sccn2c(=O)c1CCN1CCC(=C(c2ccc(F)cc2)c2ccc(F)cc2)CC1,inactive
10,Nc1nc(N)c2nc(-c3ccccc3)c(N)nc2n1,inactive
11,CC(N=C(NC#N)Nc1ccncc1)C(C)(C)C (stereo not given),inactive
12,COc1cc2c(cc1OC)-c1cc(=Nc3c(C)cc(C)cc3C)n(C)c(=O)n1CC2,inactive
13,CN1CCN(CC(=O)N2c3ccccc3C(=O)Nc3cccnc32)CC1,inactive
14,CC(=O)Oc1cc(C(C)C)c(OCCN(C)C)cc1C,inactive
15,Cc1cccc(C)c1NC(=O)C(C)N (stereo not given),inactive
16,COc1cc(C(=O)OCCCN2CCCN(CCCOC(=O)c3cc(OC)c(OC)c(OC)c3)CC2)cc(OC)c1OC,inactive
17,CCCCOCCOCCOCc1cc2c(cc1CCC)OCO2,inactive
18,C[C@]12CCC(=O)C=C1CC[C@@H]1[C@@H]2CC[C@@]2(C)[C@H]1CC[C@]2(O)C(=O)CO,inactive
19,CCc1cccc(N(C)C(N)=Nc2cccc3ccccc23)c1,inactive
20,CC(=O)OCC1=C(C(=O)O)N2C(=O)[C@@H](NC(=O)Cc3cccs3)[C@H]2SC1,inactive

row,Compound,Potency
1,NC(=O)c1cn(Cc2c(F)cccc2F)nn1,inactive
2,CN(C)[C@@H]1C(=O)C(C(N)=O)=C(O)[C@@]2(O)C(=O)C3=C(O)c4c(O)ccc(Cl)c4[C@@H](O)[C@H]3C[C@@H]12,inactive
3,Cc1nnc(SCC2=C(C(=O)O)N3C(=O)[C@@H](NC(=O)Cn4cnnn4)[C@H]3SC2)s1,inactive
4,CCCCNc1c(C(=O)OCC)c(C)nc2c1cnn2CC,inactive
5,CCCCCCCC/C=C\CCCCCCCC(=O)NCc1ccc(O)c(OC)c1,inactive
6,CC[N+](C)(C)c1cccc(O)c1,inactive
7,NC(=Nc1ccccc1)Nc1ccccc1,inactive
8,COC(=O)C1=C(C)NC(C)=C(C(=O)OCCN(C)Cc2ccccc2)C1c1cccc([N+](=O)[O-])c1 (stereo not given),inactive
9,NC/C=C/C(=O)O,inactive
10,CN1C(=O)CC[C@H]1c1cccnc1,inactive
11,CN(C)CCN(Cc1cccs1)c1ccccn1,inactive
12,CCN1CCc2nc(N)oc2CC1,inactive
13,CSc1ccc(C(=O)c2[nH]c(=O)[nH]c2C)cc1,inactive
14,CC(C)(C)c1ccc(C(=O)CCCN2CCC(OC(c3ccccc3)c3ccccc3)CC2)cc1,inactive
15,CCC(=O)c1ccc2c(c1)N(CCCN(C)C)c1ccccc1S2,inactive
16,c1cnc(N2CCN(Cc3ccc4c(c3)OCO4)CC2)nc1,inactive
17,Cc1ccc(=O)n(-c2ccccc2)c1,inactive
18,CCN(CC)CCNC(=O)c1cc(S(C)(=O)=O)ccc1OC,inactive
19,CCOC(=O)C1=C(C)NC(C)=C(C(=O)OC)C1c1cccc([N+](=O)[O-])c1 (stereo not given),inactive
20,CC(C)(Oc1ccc(CCNC(=O)c2ccc(Cl)cc2)cc1)C(=O)O,inactive

# Source: PubChem BioAssay (NCATS)
